According to PubChem BioAssay (EPA / NIEHS):
Records with an inconclusive call do not appear. The source holds several records for some structures; these can differ, active in one and inactive in another. Active and inactive are the calls of the source. Rule for the calls, unless noted: active = hit-call score of the fitted dose curve at least 0.9, where 1 is the maximum; inactive = score below 0.9.

Assays:
[1] = read-out: Monokine induced gamma interferon (MIG), CXCL9 (gene 4283); experiment: BSK_3C_MIG: BioMAP Diversity Plus: 3C Assay for Monokine induced gamma interferon (MIG) Biomarker Activity (AID 2283021); details: primary human endothelial cells (HUVEC); actives raise or lower the signal
In short: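 Endothelial primary cells (human umbilical vein) are dosed with test chemical in the 3C system. MIG levels are measured by ELISA at 24 h and fitted in both directions relative to DMSO.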

[2] = read-out: Matrix Metallopeptidase 1 (MMP1), MMP1 (gene 4312); experiment: BSK_BE3C_MMP1: BioMAP Diversity Plus: BE3C Assay for Matrix Metallopeptidase 1 (MMP1) Biomarker Activity (AID 2283024); details: primary human bronchial epithelial cells; actives raise or lower the signal
In short: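 MMP1 signal, measured by ELISA after a 24 h chemical exposure of human primary bronchial epithelial cells, is analysed with bidirectional fitting using DMSO as negative control.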

[3] = read-out: Pselectin, SELP (gene 6403); experiment: BSK_4H_Pselectin: BioMAP Diversity Plus: 4H Assay for Pselectin Biomarker Activity (AID 2283026); details: primary human endothelial cells (HUVEC); actives raise or lower the signal
In short: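 Endothelial primary cells (human umbilical vein) are dosed, incubated 24 h, and assayed for surface P-selectin by ELISA; responses in either direction are fitted relative to the DMSO negative control.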

[4] = BSK_4H_SRB: Viability Assessment in the BioMAP Diversity Plus: 4H Assay (AID 2283027); details: primary human endothelial cells (HUVEC);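 note: cells exposed to compound for 24 h before staining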;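 for AC50: curves fitted both ways versus DMSO so AC50 may be loss or gain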
In short: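 HUVEC, 24 h post-dose; 10% TCA fix, 0.1% SRB stain, A560 nm. Total protein = overt cytotoxicity, parallel to biomarker read. Bidirectional fit vs DMSO baseline.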

[5] = BSK_BE3C_SRB: Viability Assessment in the BioMAP Diversity Plus: BE3C Assay (AID 2283028); details: primary human bronchial epithelial cells
In short: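 Overt cytotoxicity was assessed as total protein in confluent human primary bronchial epithelial cultures 24 h after chemical addition, using 0.1% sulforhodamine B staining read at 560 nm.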

[6] = read-out: Thrombomodulin, THBD (gene 7056); experiment: BSK_3C_Thrombomodulin: BioMAP Diversity Plus: 3C Assay for Thrombomodulin Biomarker Activity (AID 2283029); details: primary human endothelial cells (HUVEC); actives raise or lower the signal
In short: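 Endothelial cells from umbilical vein are dosed with test chemical and incubated 24 h. Thrombomodulin is then quantified by ELISA, with DMSO serving as negative control and activity baseline.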

[7] = read-out: Urokinase-type plasminogen activator receptor (uPAR), PLAUR (gene 5329); experiment: BSK_4H_uPAR: BioMAP Diversity Plus: 4H Assay for Urokinase-type plasminogen activator receptor (uPAR) Biomarker Activity (AID 2283030); details: primary human endothelial cells (HUVEC); actives raise or lower the signal
In short: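 Chemicals are dosed onto human vascular endothelial primary cells (umbilical vein). After 24 h, uPAR is read by ELISA. Gain or loss of signal is fitted relative to DMSO.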

[8] = read-out: Vascular endothelial growth factor receptor 2 (Homo sapiens) (UniProt P35968); experiment: BSK_4H_VEGFRII: BioMAP Diversity Plus: 4H Assay for Vascular endothelial growth factor receptor 2 (VEGFR2) Biomarker Activity (AID 2283031); details: primary human endothelial cells (HUVEC); actives raise or lower the signal
In short: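 VEGFRII levels on human vascular endothelial primary cells were determined by ELISA at 24 hours post-dosing, with gain- or loss-of-signal fitted against DMSO controls.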

[9] = read-out: Human Leukocyte Antigen - DR isotype (HLADR), HLA-DRA (gene 3122); experiment: BSK_BE3C_HLADR: BioMAP Diversity Plus: BE3C Assay for Human Leukocyte Antigen - DR isotype (HLADR) Biomarker Activity (AID 2283032); details: primary human bronchial epithelial cells; actives raise or lower the signal
In short: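 Chemicals are dosed onto BE3C bronchial epithelial cultures of human origin and left 24 h. HLA-DR is then measured by ELISA, and the endpoint is fitted in both directions using DMSO as the activity baseline.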

[10] = read-out: Vascular cell adhesion molecule 1 (VCAM1), VCAM1 (gene 7412); experiment: BSK_4H_VCAM1: BioMAP Diversity Plus: 4H Assay for Vascular cell adhesion molecule 1 (VCAM1) Biomarker Activity (AID 2283033); details: primary human endothelial cells (HUVEC); actives raise or lower the signal
In short: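 Chemicals are added to primary human umbilical vein endothelial cells. After 24 h, VCAM-1 levels are measured by ELISA. Values come from bidirectional fitting referenced to DMSO.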

[11] = read-out: Interferon-gamma inducible Protein 10 (IP10), CXCL10 (gene 3627); experiment: BSK_BE3C_IP10: BioMAP Diversity Plus: BE3C Assay for Interferon-gamma inducible Protein 10 (IP10) Biomarker Activity (AID 2283034); details: primary human bronchial epithelial cells; actives raise or lower the signal
In short: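 IP-10 quantified by ELISA serves as the endpoint. Cells: primary human bronchial epithelium, read 24 h after compound addition. Activity is derived by bidirectional fitting with DMSO as negative control.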

[12] = read-out: Monokine induced gamma interferon (MIG), CXCL9 (gene 4283); experiment: BSK_BE3C_MIG: BioMAP Diversity Plus: BE3C Assay for Monokine induced gamma interferon (MIG) Biomarker Activity (AID 2283035); details: primary human bronchial epithelial cells; actives raise or lower the signal
In short: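 Dose cells (human primary bronchial epithelial), incubate 24 h, quantify MIG by ELISA, then fit concentration–response in both directions relative to DMSO control.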

[13] = read-out: Transforming growth factor beta 1 (TGFb1), TGFB1 (gene 7040); experiment: BSK_BE3C_TGFb1: BioMAP Diversity Plus: BE3C Assay for Transforming growth factor beta 1 (TGFb1) Biomarker Activity (AID 2283036;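 note: TGF-b1 protein level measured by ELISA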); details: primary human bronchial epithelial cells; actives raise or lower the signal
In short: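 Bronchial epithelial primary cells are treated with test chemical, then TGF-b1 is quantified by ELISA after 24 hours. Values derive from bidirectional fitting against DMSO, with cytotoxicity checked by SRB staining in parallel cultures.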

[14] = read-out: Plasminogen activator inhibitor-1 (PAI1), SERPINE1 (gene 5054); experiment: BSK_BE3C_PAI1: BioMAP Diversity Plus: BE3C Assay for Plasminogen activator inhibitor-1 (PAI1) Biomarker Activity (AID 2283037); details: primary human bronchial epithelial cells; actives raise or lower the signal
In short: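 Values derive from bidirectional fitting against DMSO baseline of PAI-1 levels, measured by ELISA in human bronchial epithelial cells 24 h after compound addition.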

[15] = read-out: urokinase plasminogen activator (uPA), PLAU (gene 5328); experiment: BSK_BE3C_uPA: BioMAP Diversity Plus: BE3C Assay for urokinase plasminogen activator (uPA) Biomarker Activity (AID 2283038); details: primary human bronchial epithelial cells; actives raise or lower the signal;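 note: uPA protein level quantified by ELISA in cell cultures; uPA read one day after compound addition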
In short: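 Measured by ELISA: uPA from human primary bronchial epithelial cells 24 h after chemical treatment. Values derive from bidirectional curve fitting with DMSO serving as negative control. Total protein by SRB staining in parallel wells flagged overt cytotoxicity.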

[16] = read-out: Urokinase-type plasminogen activator receptor (uPAR), PLAUR (gene 5329); experiment: BSK_BE3C_uPAR: BioMAP Diversity Plus: BE3C Assay for Urokinase-type plasminogen activator receptor (uPAR) Biomarker Activity (AID 2283039); details: primary human bronchial epithelial cells; actives raise or lower the signal;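 note: uPAR protein level measured by ELISA on the cells; cells exposed to compound for one day before measurement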
In short: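 Steps: dose human primary bronchial epithelial cells, incubate 24 h, measure uPAR by ELISA, then fit gain- or loss-of-signal response bidirectionally relative to DMSO.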

[17] = read-out: Interleukin-6 (IL6), IL6 (gene 3569); experiment: BSK_CASM3C_IL6: BioMAP Diversity Plus: CASM3C Assay for Interleukin-6 (IL6) Biomarker Activity for (AID 2283040); details: primary human coronary artery smooth muscle cells; actives raise or lower the signal
[18] = molecular target: human Vitamin D Receptor (VDR), VDR (gene 7421) (UniProt P11473); experiment: ATG_VDR_TRANS: Attagene TRANS-FACTORIAL HepG2 Assay for human Vitamin D Receptor (VDR) (AID 2283022; active = hit-call score of the fitted dose curve at least 0.9, where 1 is the maximum)
In short: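 Fluorescence of labelled reporter cDNA fragments, resolved by capillary electrophoresis, gives mRNA induction after 24 h treatment of HepG2 cells carrying transfected Gal4-fusion reporter units. Activity is fitted in the positive direction with DMSO as baseline.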

[19] = BSK_3C_SRB: Viability Assessment in the BioMAP Diversity Plus: 3C Assay (AID 2283023); details: primary human endothelial cells (HUVEC);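 note: fitted both ways against DMSO so a hit may be signal rise or drop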
In short: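 Cells were dosed with chemical, cultured 24 h, fixed with 10% TCA, stained with 0.1% SRB and read at 560 nm. Human umbilical vein endothelium was used; DMSO served as negative control and baseline.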

[20] = read-out: Interleukin-8 (IL8), CXCL8 (gene 3576); experiment: BSK_3C_IL8: BioMAP Diversity Plus: 3C Assay for Interleukin-8 (IL8) Biomarker Activity (AID 2283020); details: primary human endothelial cells (HUVEC); actives raise or lower the signal
In short: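 Endothelial primary cells of human umbilical vein origin are dosed with chemical; after 24 h the IL-8 biomarker is measured by ELISA, and concentration–response is fitted in both directions versus DMSO.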

Measured: AC50

Sequence of human Vitamin D Receptor (VDR), VDR (gene 7421) (P11473 whole entry, looked up, the tested form may be a part): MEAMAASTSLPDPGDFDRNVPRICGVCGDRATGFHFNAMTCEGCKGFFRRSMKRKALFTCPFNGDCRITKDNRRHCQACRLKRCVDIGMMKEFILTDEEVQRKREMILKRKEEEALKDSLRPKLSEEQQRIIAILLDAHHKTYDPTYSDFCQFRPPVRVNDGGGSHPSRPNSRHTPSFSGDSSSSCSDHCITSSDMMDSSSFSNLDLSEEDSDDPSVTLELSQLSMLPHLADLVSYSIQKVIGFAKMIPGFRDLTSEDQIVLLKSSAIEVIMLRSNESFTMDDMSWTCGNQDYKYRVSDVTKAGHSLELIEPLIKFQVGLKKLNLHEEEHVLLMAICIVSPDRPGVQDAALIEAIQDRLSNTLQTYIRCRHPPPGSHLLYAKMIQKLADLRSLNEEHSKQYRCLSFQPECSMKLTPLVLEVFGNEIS

C#C[C@]1(O)CC[C@H]2[C@@H]3CCc4cc(O)ccc4[C@H]3CC[C@@]21C
active: [4] 3.99 µM | [7] 3.93 µM
not listed: [18] | [19] | [20]
inactive: all other assays above

c1ccc(OCCOc2ccccc2)cc1
active: [2] 0.0654 µM
inactive: [1] | [18] | [19] | [2] | [3] | [4] | [5] | [6] | [7] | [8] | [9] | [10] | [12] | [14] | [15] | [16] | [17]

C[C@]12CC[C@@H]3c4ccc(O)cc4CC[C@H]3[C@@H]1CC[C@@H]2O
active: [4] 12.4 µM | [7] 8.9 µM
not listed: [11] | [19]
inactive: all other assays above

CCCO[Si](OCCC)(OCCC)OCCC
not listed: [11] | [13] | [19] | [20]
inactive: all other assays above

OCCN1CCOCC1
not listed: [11] | [18] | [19]
inactive: all other assays above

CC(C)(C)c1cccc(O)c1
not listed: [11] | [19] | [20]
inactive: all other assays above

CCCCCCCCCCCCS
active: [2] 20 µM | [3] 20 µM | [4] 29.6 µM | [9] 20 µM | [10] 11.2 µM
not listed: [11] | [19] | [20]
inactive: all other assays above

CC1(C)[C@H](C=C(Cl)Cl)[C@H]1C(=O)OCc1cccc(Oc2ccccc2)c1
not listed: [11] | [20]
inactive: all other assays above

O=S(=O)(O)C(F)(F)C(F)(F)OC(F)(F)C(F)(F)F
active: [2] 42.9 µM
inactive: [1] | [2] | [3] | [4] | [5] | [6] | [7] | [8] | [9] | [10] | [12] | [14] | [15] | [16] | [17]

O=C1OC2(c3ccc(O)cc3Oc3cc(O)ccc32)c2ccccc21
not listed: [11] | [19] | [20]
inactive: all other assays above

CC(C)(CO)CO
active: [3] 5.64 µM | [12] 8.35 µM
inactive: [1] | [2] | [3] | [4] | [5] | [6] | [7] | [8] | [9] | [10] | [12] | [14] | [15] | [16] | [17]

CC(=O)OCC=C(C)CCC=C(C)CCC=C(C)C
active: [9] 3.97 µM | [11] 8.81 µM | [14] 0.016 µM
not listed: [19] | [20]
inactive: all other assays above
